JMJD2E inh = qHTS Assay for Inhibitors of Human Jumonji Domain Containing 2E (JMJD2E) | Lysine-specific demethylase 4E (Homo sapiens), B2RXH2 | JMJD2E catalytic domain, FDH-coupled NADH fluorescence (FDH is formaldehyde dehydrogenase) | Potency, µM (titrated, usually from 57.1 µM), without a hit: at the top dose activity change, negative = inhibition, most hits filed as inhibitors | 230,000 compounds, 1.6% hits; active = well fitted inhibition curve with a large enough effect, not every such curve was filed as active; inconclusive = small, poorly fitted or top-dose-only effect, or another doubt; inactive = no such curve, though single readings can be large or run the other way;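 note: potency is the fitted concentration of half-maximal effect; 0% = wells with enzyme and -100% = buffer wells without enzyme; nearly all actives have a fitted effect of over 50% in size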
JMJD2A Tudor inh = qHTS Assay for Inhibitors of JMJD2A-Tudor Domain. AlphaScreen JMJD2A-Tudor / H3K4me3 peptide binding. Lysine-specific demethylase 4A (Homo sapiens), O75164. 390,000 compounds, 4.4% hits. Potency, µM (titrated, usually from 114 µM), inactives show top-dose activity change, negative = inhibition, most hits filed as inhibitors; note: potency is the fitted concentration of half-maximal effect; % is set by controls: 0 for no effect and ±100 for the full control effect; nearly all actives have a fitted effect of over 50% in size
L3MBTL1 inh-1 = qHTS Assay for the Inhibitors of L3MBTL1. Lethal(3)malignant brain tumor-like protein 1 (Homo sapiens), Q9Y468. AlphaScreen L3MBTL1–H3K9me1 peptide binding. Potency, µM (titrated, usually from 57.1 µM), inactives show at the highest dose activity, negative = inhibition, hits mostly inhibitors. 230,000 compounds, 0.66% hits. AID 485360, 2010; note: potency is the fitted concentration of half-maximal effect; % is set by controls: 0 for no effect and ±100 for the full control effect; nearly all actives have a fitted effect of over 60% in size
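AlphaScreen proximity signal between nickel-chelate acceptor and streptavidin donor beads (final 10 ug/mL) reports binding of 50 nM L3MBTL1 to 75 nM biotin-H3 K9me1 peptide; complex incubated with compounds 30 min at room temperature; cefsulodin titration as control.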
BAZ2B inh = qHTS Assay for Inhibitors of BAZ2B. 360,000 compounds, 4.4% hits. Potency, µM (titrated, usually from 114 µM), inactives show at the highest dose activity change, negative = inhibition, most hits filed as inhibitors. AlphaScreen BAZ2B-H3K14Ac peptide displacement; note: potency is the fitted concentration of half-maximal effect; % is set by controls: 0 for no effect and ±100 for the full control effect; nearly all actives have a fitted effect of over 60% in size
Target sequence (Q9UIF8 whole entry, looked up): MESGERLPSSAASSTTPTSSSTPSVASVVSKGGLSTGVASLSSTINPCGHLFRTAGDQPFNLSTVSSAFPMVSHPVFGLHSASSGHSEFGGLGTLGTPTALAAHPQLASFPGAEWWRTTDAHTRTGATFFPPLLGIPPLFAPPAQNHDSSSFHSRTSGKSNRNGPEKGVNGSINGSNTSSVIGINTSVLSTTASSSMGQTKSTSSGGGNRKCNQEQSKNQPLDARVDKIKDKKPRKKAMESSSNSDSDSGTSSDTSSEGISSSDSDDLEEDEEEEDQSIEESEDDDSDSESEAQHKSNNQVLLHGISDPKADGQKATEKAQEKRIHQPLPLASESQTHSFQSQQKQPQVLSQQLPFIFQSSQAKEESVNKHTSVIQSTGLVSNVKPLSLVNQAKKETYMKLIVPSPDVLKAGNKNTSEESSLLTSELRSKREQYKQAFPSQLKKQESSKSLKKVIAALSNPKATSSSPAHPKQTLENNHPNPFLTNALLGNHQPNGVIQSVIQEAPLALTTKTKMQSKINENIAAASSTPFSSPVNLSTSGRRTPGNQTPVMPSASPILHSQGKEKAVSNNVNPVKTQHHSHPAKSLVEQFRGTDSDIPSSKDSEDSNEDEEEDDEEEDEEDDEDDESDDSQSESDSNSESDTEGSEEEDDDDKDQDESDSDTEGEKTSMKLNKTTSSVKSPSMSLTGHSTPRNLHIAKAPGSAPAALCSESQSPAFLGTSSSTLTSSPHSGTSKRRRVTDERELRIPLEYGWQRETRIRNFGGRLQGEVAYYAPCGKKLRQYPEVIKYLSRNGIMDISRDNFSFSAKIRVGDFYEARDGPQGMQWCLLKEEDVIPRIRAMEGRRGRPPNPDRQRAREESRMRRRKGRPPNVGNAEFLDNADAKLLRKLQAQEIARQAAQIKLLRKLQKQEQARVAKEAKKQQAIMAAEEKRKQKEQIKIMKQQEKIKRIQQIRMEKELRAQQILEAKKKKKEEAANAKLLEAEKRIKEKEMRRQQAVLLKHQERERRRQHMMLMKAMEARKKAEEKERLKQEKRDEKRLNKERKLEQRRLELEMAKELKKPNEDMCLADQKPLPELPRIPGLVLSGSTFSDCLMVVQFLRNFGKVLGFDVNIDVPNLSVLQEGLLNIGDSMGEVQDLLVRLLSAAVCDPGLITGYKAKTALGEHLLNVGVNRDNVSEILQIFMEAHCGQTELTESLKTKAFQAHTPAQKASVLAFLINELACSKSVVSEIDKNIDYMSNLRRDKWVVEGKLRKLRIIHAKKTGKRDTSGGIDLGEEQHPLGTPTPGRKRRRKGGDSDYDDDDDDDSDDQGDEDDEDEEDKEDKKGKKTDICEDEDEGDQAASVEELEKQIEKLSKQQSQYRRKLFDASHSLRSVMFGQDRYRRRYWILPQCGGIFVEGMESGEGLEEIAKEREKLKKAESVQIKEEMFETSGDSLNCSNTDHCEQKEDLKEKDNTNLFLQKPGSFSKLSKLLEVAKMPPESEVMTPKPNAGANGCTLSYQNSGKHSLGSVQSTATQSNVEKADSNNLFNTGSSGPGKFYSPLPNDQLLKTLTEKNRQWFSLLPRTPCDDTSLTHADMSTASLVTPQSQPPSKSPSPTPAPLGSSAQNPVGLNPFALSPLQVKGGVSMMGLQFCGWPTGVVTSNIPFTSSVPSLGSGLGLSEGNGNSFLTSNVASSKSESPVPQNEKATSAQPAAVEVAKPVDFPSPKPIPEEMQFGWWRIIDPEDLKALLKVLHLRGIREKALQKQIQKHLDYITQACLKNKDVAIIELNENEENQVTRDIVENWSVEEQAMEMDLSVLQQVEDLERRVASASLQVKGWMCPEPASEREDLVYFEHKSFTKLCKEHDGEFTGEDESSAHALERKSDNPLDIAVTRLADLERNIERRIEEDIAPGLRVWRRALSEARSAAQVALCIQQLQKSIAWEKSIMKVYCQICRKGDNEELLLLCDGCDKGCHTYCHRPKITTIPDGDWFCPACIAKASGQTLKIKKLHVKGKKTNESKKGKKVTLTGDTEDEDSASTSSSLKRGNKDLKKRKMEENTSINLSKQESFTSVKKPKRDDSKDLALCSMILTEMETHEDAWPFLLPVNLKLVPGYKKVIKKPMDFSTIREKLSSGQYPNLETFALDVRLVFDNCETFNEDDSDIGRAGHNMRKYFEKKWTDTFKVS
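BAZ2B 50 nM plus b-H3(5-23)K14Ac 50 nM, PBS pH 7.4/0.01% Tween-20, 30 min RT; compound added (max 110 uM), 30 min RT; streptavidin donor/Ni-chelate acceptor beads 10 ug/mL final, 20 min dark; AlphaScreen read.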
PI5P4Ka inh = qHTS for Inhibitors of phosphatidylinositol 5-phosphate 4-kinase (PI5P4K); Phosphatidylinositol 5-phosphate 4-kinase type-2 alpha (Homo sapiens), P48426; max response, %; PI5P4Kalpha enzyme, ADP-Glo luminescence, 60 min; hits give low values; 330,000 compounds, 1.2% hits; active = max response of -50% or lower; inconclusive = between -30% and -50%; inactive = -30% or higher; note: value at the top dose of about 77 µM; % is set by controls: 0 for no effect and ±100 for the full control effect
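Human PI5P4Kalpha with substrate in 0.038 M HEPES pH 7.4, 0.28 mM EGTA, 0.1% CHAPS, 5% DMSO; reaction started with 5 microM ATP (final), 60 min at room temperature. ADP formed read by ADP-Glo luminescence.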
HP1b chromo inh = HTS for Inhibitors of HP1-beta Chromodomain Interactions with Methylated Histone Tails. Chromobox protein homolog 1 (Homo sapiens), P83916. AlphaScreen HP1-beta / biotin-H3K9me3 peptide binding. Potency, µM (doses to about 114 µM), without a hit: top-dose activity change, negative = inhibition, actives largely listed as inhibitors. 390,000 compounds, 0.56% hits; note: potency is the fitted concentration of half-maximal effect; nearly all actives have a fitted effect of over 70% in size
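AlphaScreen: HP1-beta (50 nM) preformed 30 min with biotin-H3(1-18)K9me3 peptide (50 nM) in PBS pH 7.4, 0.01% Tween-20. Compound added for 30 min at RT, then streptavidin donor/nickel chelate acceptor beads (10 ug/mL) for 30 min.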
L3MBTL1 inh-2 = qHTS Assay for the Inhibitors of L3MBTL1: Hit Validation. Potency, µM, usual class: inhibitors. L3MBTL1 methyl-lysine binding inhibition, biochemical qHTS. 500 compounds, 91% hits. shares compounds with L3MBTL1 inh-1; note: potency is the fitted concentration of half-maximal effect; nearly all actives have a fitted effect of over 70% in size
L3MBTL1 ctr = qHTS Assay for the Inhibitors of L3MBTL1: Hit Validationin AlphaScreen Counterscreen | shares compounds with L3MBTL1 inh-1 | AlphaScreen counterscreen, signal inhibition | Potency, µM (doses to about 57.1 µM), for the others: at the top dose activity change, negative = inhibition, actives largely listed as inhibitors | 500 tested, under 10 active; note: potency is the fitted concentration of half-maximal effect; 0% is about no effect
* = called active by the depositor; [ ] = dose if it differs, or a comment. Rows were chosen to be rich in hits. Some 5.7% of all compounds tested hit in one or more screens of this group. Unless noted, calls come from the whole dose curve; as a rule, active = well fitted curve in the direction sought with a large enough effect; inconclusive = small, poorly fitted or top-dose-only effect, or another doubt; inactive = no such curve, though single readings can be large; an effect the other way counts as inactive or inconclusive.

`O=C(CSc1cccc2cccnc12)Nc1ccc(S(=O)(=O)N2CCOCC2)cc1` gave JMJD2E inh inconclusive, JMJD2A Tudor inh -10.6%, L3MBTL1 inh-1 22.4µM*, BAZ2B inh -16.0%, PI5P4Ka inh 2.7, HP1b chromo inh 6.5%, L3MBTL1 inh-2 inconclusive and L3MBTL1 ctr inconclusive.
For Oc1[nH]c2ccccc2c1N=NC(=S)N1CCOCC1 the results were JMJD2E inh inconclusive, JMJD2A Tudor inh 7.08µM*, L3MBTL1 inh-1 28.2µM*, BAZ2B inh 22.4µM*, PI5P4Ka inh -28.0, HP1b chromo inh -19.1%, L3MBTL1 inh-2 21.2* and L3MBTL1 ctr inconclusive.
`COc1ccc(N2CCN(C(=O)c3ccc(-c4nc(COc5ccccc5)c(C)o4)cc3)CC2)cc1` gave JMJD2A Tudor inh -19.0%, BAZ2B inh -28.3% and HP1b chromo inh 42.5%.
For O=C(Cc1nc2ccccc2[nH]1)c1ccc(Cl)cc1 the results were JMJD2A Tudor inh -18.7%, BAZ2B inh -2.9%, PI5P4Ka inh -13.3 and HP1b chromo inh 18.2%.
O=C(NC1CCCC1)c1ccc2nc[nH]c2c1 was read as JMJD2E inh 0.9%, JMJD2A Tudor inh 18.9%, BAZ2B inh -0.2%, PI5P4Ka inh 0.1 and HP1b chromo inh 49.2%.
Screening COc1ccc(C(=O)Nc2ccc(OCc3ccccc3)cc2)cc1[N+](=O)[O-] returned JMJD2E inh 0.3%, JMJD2A Tudor inh -8.4%, L3MBTL1 inh-1 -0.2%, BAZ2B inh 5.4%[57.1 µM], PI5P4Ka inh -1.6 and HP1b chromo inh 26.8%.
CCOc1ccc(C(=O)Nc2nc(-c3ccc(Br)cc3)ns2)cc1 was read as JMJD2A Tudor inh -1.0%, BAZ2B inh 0.8% and HP1b chromo inh 65.7%.
`O=S1(=O)N=C(Oc2ccccc2-c2ccccc2)c2ccccc21` gave JMJD2A Tudor inh -17.0%.
`Cc1cc(C)n2c(SC/C(O)=C(\C#N)c3nc4ccccc4[nH]3)nnc2n1` gave JMJD2E inh inconclusive, JMJD2A Tudor inh inconclusive, L3MBTL1 inh-1 15.8µM*, BAZ2B inh inconclusive, PI5P4Ka inh -81.0*, HP1b chromo inh 28.3%, L3MBTL1 inh-2 5.97* and L3MBTL1 ctr -19.8%.
Screening O=C(Nn1cc(C(=O)Nc2ccccc2F)c2ccccc2c1=O)c1cnccn1 returned JMJD2E inh -2.6%, JMJD2A Tudor inh 28.2µM*, L3MBTL1 inh-1 39.8µM*, BAZ2B inh 28.2µM*, PI5P4Ka inh 3.1, HP1b chromo inh 23.4%, L3MBTL1 inh-2 inconclusive and L3MBTL1 ctr 35.9%.
Cc1nn(CCc2nc(-c3ccco3)cs2)c2[nH]c(=O)cc(C(F)(F)F)c12 was read as JMJD2E inh inconclusive, JMJD2A Tudor inh 79.4µM*, L3MBTL1 inh-1 35.5µM*, BAZ2B inh inconclusive, HP1b chromo inh inconclusive, L3MBTL1 inh-2 21.2* and L3MBTL1 ctr 3.3%.
For NC(=O)C1CCN(c2ncnc3c2cnn3-c2cccc(Cl)c2)CC1 the results were JMJD2A Tudor inh -13.8%, BAZ2B inh 2.1% and HP1b chromo inh 31.1%.
For Cc1cc2c(c(=O)n1Cc1ccccc1)C1O[C@](c3ccsc3)(Cc3ccccc31)O2 the results were BAZ2B inh 10.0%[22.9 µM].
`O=C(CN1CCc2[nH]c3ccccc3c2C1)N1CCCCC1` gave JMJD2E inh inconclusive, JMJD2A Tudor inh -19.0%, BAZ2B inh -33.6%, PI5P4Ka inh 8.2 and HP1b chromo inh 11.2%.
N#CC(C#N)=Cc1cccn1-c1ccc(C(=O)O)cc1 was read as JMJD2E inh -22.0%, JMJD2A Tudor inh inconclusive, L3MBTL1 inh-1 2µM*, BAZ2B inh 20µM*, PI5P4Ka inh inconclusive, HP1b chromo inh inconclusive, L3MBTL1 inh-2 2.99* and L3MBTL1 ctr 15.9%.
For CC1CCC2(CC1)NC(=O)N(CC(=O)Nc1sc3c(c1C(N)=O)CCC3)C2=O (centres undefined) the results were JMJD2E inh inconclusive, JMJD2A Tudor inh inconclusive, L3MBTL1 inh-1 28.2µM*, BAZ2B inh 50.1µM*, PI5P4Ka inh -86.8*, HP1b chromo inh 7.0%, L3MBTL1 inh-2 3.77* and L3MBTL1 ctr 5.7%.
Screening N#C/C(=C/c1cccn1-c1cccc(C(=O)O)c1)c1ccc(Cl)cc1 returned JMJD2E inh -0.7%, JMJD2A Tudor inh 8.91µM*, L3MBTL1 inh-1 25.1µM*, BAZ2B inh 44.7µM*, PI5P4Ka inh -19.6, HP1b chromo inh inconclusive, L3MBTL1 inh-2 23.8* and L3MBTL1 ctr inconclusive.
Screening CC1=CN2C(=N)/C(=C/c3ccc([N+](=O)[O-])o3)C(=O)N=C2S1 returned JMJD2E inh 28.2µM*, JMJD2A Tudor inh 79.4µM*, L3MBTL1 inh-1 35.5µM*, BAZ2B inh 44.7µM*, PI5P4Ka inh -66.7*, HP1b chromo inh inconclusive, L3MBTL1 inh-2 13.4* and L3MBTL1 ctr -8.9%.
COc1ccc(NC(=O)C2CCCN(S(=O)(=O)c3cccnc3)C2)cc1OC (centres undefined) was read as JMJD2E inh -2.8%, JMJD2A Tudor inh -15.4%, L3MBTL1 inh-1 11.3%, BAZ2B inh -9.0%, PI5P4Ka inh -2.3 and HP1b chromo inh 22.0%.
Cc1ccc(S(=O)(=O)Cc2ccc(C(=O)N3CCN(Cc4ccccc4)CC3)o2)cc1 was read as JMJD2E inh -8.7%, L3MBTL1 inh-1 31.6µM*, BAZ2B inh 50.1µM*, L3MBTL1 inh-2 15* and L3MBTL1 ctr 3.0%.

Screening results from PubChem BioAssay.
